High-throughput results: PubChem BioAssay, National Center for Advancing Translational Sciences (NCATS)
In the library only some 2.9% were active in any assay of this set; here they are far more common.
DRD3 antagonist: antagonists of human D3 dopamine receptor; D3R cells, DiscoveRx beta-arrestin luminescence, antagonist mode; stronger effect = lower value; max response, negative = inhibition, %; 360,000 compounds, 2.5% hits; in the data active = max response below about -50%; inconclusive = no clear call, values can overlap the other calls
Target sequence (P35462 whole entry, looked up): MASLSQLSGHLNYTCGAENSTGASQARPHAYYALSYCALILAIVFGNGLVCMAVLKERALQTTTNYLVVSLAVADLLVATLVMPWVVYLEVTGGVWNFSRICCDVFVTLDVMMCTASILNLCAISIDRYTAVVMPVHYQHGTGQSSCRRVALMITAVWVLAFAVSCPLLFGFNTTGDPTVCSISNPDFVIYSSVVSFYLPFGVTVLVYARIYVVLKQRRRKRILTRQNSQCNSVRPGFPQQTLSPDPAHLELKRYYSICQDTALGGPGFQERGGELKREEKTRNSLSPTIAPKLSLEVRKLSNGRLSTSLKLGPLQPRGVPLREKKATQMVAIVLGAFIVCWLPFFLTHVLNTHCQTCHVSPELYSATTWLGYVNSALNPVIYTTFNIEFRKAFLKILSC
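Cells plated overnight at 1500 cells/well, then exposed to library compounds with dopamine controls for 90 minutes at 37 degrees C. DiscoveRx reagent added for 30–60 minutes at room temperature; luminescence read, quantitative HTS format.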
a7 integrin act: integrin-mediated muscular dystrophy alleviation activation. Potency, µM (titrated, usually from 38.3 µM), most hits filed as activators. 350,000 compounds, 0.064% hits. alpha7betagal myoblasts, beta-gal FDG fluorescence, 48 h; note: nearly all actives have a fitted effect of over 60% in size
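Alpha7betagal+/- myoblasts (passage 13) were plated 16-24 hr, then exposed to compounds (1:260 dilution of DMSO stock) for 48 hours at 37C. After MPER lysis, β-galactosidase reporter activity was read as FDG fluorescence (ex 480/em 540) after 30 minutes.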
mIDH1 inhibitor: inhibitors of human mutant IDH1 R132H; O75874; IDH1-R132H enzyme, NADPH consumption, diaphorase/resazurin fluorescence; Potency, µM (titrated, usually from 76.6 µM), usual class: inhibitors; 390,000 compounds, 0.093% hits; AID 602179; note: nearly all actives have a fitted effect of over 65% in size
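IDH1-R132H (0.5 ug/mL) preincubated 30 min with compound, then NADPH (0.016 mM) and alpha-KG (2 mM) added; 80 min at RT, pH 7.5. Remaining NADPH coupled via diaphorase/resazurin to fluorescence (540/590 nm); concentration-response curves normalized to no-enzyme control.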
DRD3 agonist: activates the human D3 dopamine receptor; P35462; D3R DiscoveRx beta-arrestin cells, luminescence, 90 min; max activation, %; 410,000 compounds, 0.58% hits; AID 652048; in the data active = max activation above about 30%
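Agonist mode: compounds and dopamine controls were applied to plated cells for 90 min at 37 degrees C after an overnight attachment at 1500 cells/well. Luminescent read-out followed 30 - 60 minutes at room temperature with DiscoveRx detection reagent.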
B2AR arrestin: beta2AR (human) beta-arrestin recruitment activity; Potency, µM (series often up to 46.1 µM), most hits filed as activators; beta-arrestin recruitment to beta2AR, cell-based reporter; 330,000 compounds, 0.02% hits; P07550; note: nearly all actives have a fitted effect of over 65% in size
Large screens that a line does not name were inactive; ! = not confirmed by another sample. Unless noted, calls come from the whole dose curve; as a rule, active = well fitted curve in the direction sought with a large enough effect; inconclusive = small, poorly fitted or top-dose-only effect, or another doubt; inactive = no such curve, though single readings can be large; an effect the other way counts as inactive or inconclusive.

COc1ccc(NC(=O)CCNS(=O)(=O)c2ccc3c(c2)CCCC(=O)N3)cc1	none (no result: DRD3 antagonist, a7 integrin act, B2AR arrestin)
S=c1[nH]nc(-c2ccco2)n1Cc1ccccc1	DRD3 antagonist -81
O=C(c1ccccc1NS(=O)(=O)c1ccc(F)cc1)N1CCCCC1	none
CCOC(=O)c1ccc(NC(=O)CC2C(=O)N(c3ccc(C)cc3)C(=O)N2C2CCCC2)cc1 (configuration not stated)	none (no result: DRD3 antagonist, a7 integrin act, B2AR arrestin)
O=C(CNC(=O)C(c1ccccc1)c1ccccc1)N/N=C/c1ccc(O)cc1O	DRD3 agonist 33
CC[C@H]1OC(=O)C[C@@H](O)[C@H](C)[C@@H](O[C@@H]2O[C@H](C)[C@@H](O)[C@H](N(C)C)[C@H]2O)[C@@H](CCN2C[C@H](C)C[C@H](C)C2)C[C@@H](C)C(=O)/C=C/C(C)=C/[C@@H]1CO[C@@H]1O[C@H](C)[C@@H](O)[C@@H](OC)[C@H]1OC	none (no result: DRD3 antagonist, a7 integrin act, mIDH1 inhibitor, B2AR arrestin)
CCOc1ccccc1OCCOCCN1CCN(Cc2ccccc2)CC1	DRD3 antagonist inconclusive
COc1ccc(NC(=O)Cn2c(=O)n(Cc3ccco3)c(=O)c3sc4ccccc4c32)cc1OC	none (no result: DRD3 antagonist, a7 integrin act, B2AR arrestin)
CC(C)(C)c1ccc(C(=O)OCC(=O)Nc2sc3c(c2C#N)CCC3)cc1	a7 integrin act 5µM
N=C(N)c1ccc(OCCCOc2ccc(C(=N)N)cc2Br)c(Br)c1	none (no result: DRD3 antagonist, a7 integrin act, mIDH1 inhibitor, B2AR arrestin)
Cc1ccc(Cn2c(=O)n(Cc3ccc(C(=O)NC4CCN(Cc5ccccc5)CC4)cc3)c(=O)c3ccccc32)cc1	none (no result: DRD3 antagonist, a7 integrin act, B2AR arrestin)
C=C1/C(=C\C=C2/CCC[C@]3(C)[C@@H]([C@H](C)OCCC(C)(C)O)CC[C@@H]23)C[C@@H](O)C[C@@H]1O	none (no result: DRD3 antagonist, a7 integrin act, mIDH1 inhibitor, B2AR arrestin)
O=C(c1ccccc1)c1ccccc1C(=O)N1CCOCC1	none
Cc1cccc(NC(=S)NC2CC3CCC(C2)N3Cc2ccco2)c1C (configuration not stated)	none
Cc1ccc(OCCNC(=O)[C@H]2O[C@@H](n3cnc4c(N)ncnc43)[C@H](O)[C@@H]2O)cc1C	none (no result: a7 integrin act, mIDH1 inhibitor, B2AR arrestin)
CC(C)Oc1ccc(F)cc1-c1cc(C(=O)NC2CCCCC2)[nH]n1	none (no result: a7 integrin act, mIDH1 inhibitor, B2AR arrestin)
N[C@H](C(=O)O)c1ccc(O)cc1	none (no result: DRD3 antagonist, a7 integrin act, mIDH1 inhibitor, B2AR arrestin)
COc1ccc(C(=O)N2c3nc(-c4ccco4)nn3C3(CCCCC3)[C@@H]3CCCC[C@@H]32)cc1OC	none (no result: DRD3 antagonist, a7 integrin act, B2AR arrestin)
COCCN1Cc2cccc(C(=O)N3CCN(c4cc(C)ccc4C)CC3)c2C1=O	none
Cc1cc2ccccc2n1CCNC(=O)C(C)Oc1ccccc1 (configuration not stated)	DRD3 antagonist -60
COc1ccc(C[C@H]2CN3C(=NC[C@@H]3C(C)C)N2CCNC(=O)c2ccc(C)c(Br)c2)cc1	DRD3 antagonist -64
CCCCn1c(=N)c(S(=O)(=O)c2ccc(C)cc2)cc2c(=O)n3cc(C)ccc3nc21	none (no result: DRD3 antagonist, a7 integrin act, B2AR arrestin)
O=C(Nc1ccc(F)cc1F)c1c(C(F)(F)F)ccnc1Oc1ccc(Cl)cc1	none
OCCN1CCN(c2cc(-c3ccccc3)c3ccccc3n2)CC1	DRD3 antagonist -80.7
CCOC(=O)CNS(=O)(=O)c1cc(-c2nn(C)c(=O)c3ccccc23)ccc1C	none
COCCCNC(=O)[C@H](Cc1ccccc1)NC(=O)CC[C@H]1O[C@@H](n2ccc(=O)[nH]c2=O)[C@H](O)[C@@H]1O	DRD3 antagonist -56 (no result: a7 integrin act, mIDH1 inhibitor, B2AR arrestin)
CN1CCN(c2ncnc3c2c(-c2ccccc2)cn3-c2ccc(F)cc2)CC1	DRD3 antagonist -63
Cc1cc(C)cc(C(=O)Nc2cccc(NC(=O)c3ccco3)c2)c1	none
COc1ccc(CCN2C(=O)CN(C3CCCCCC3)C(=O)C2c2ccc(C)cc2)cc1OC (configuration not stated)	none (no result: DRD3 antagonist, a7 integrin act, B2AR arrestin)
Cc1ccc(C(=S)N2CCN(Cc3ccccc3)CC2)cc1	DRD3 antagonist -71
NC[C@H](O)c1ccc(O)c(O)c1	DRD3 agonist 47! (no result: a7 integrin act, B2AR arrestin)
O/C(=C\c1nc2ccccc2nc1/C=C(\O)c1ccccc1)c1ccccc1	DRD3 antagonist -67
Oc1ccc(N=Nc2cccc(Cl)c2)cc1C=Nc1ccc(N2CCOCC2)cc1	DRD3 antagonist -76
CCOc1ccccc1C(=O)N[C@H](C(=O)Nc1nc2c(s1)CCCC2)C(C)C	DRD3 antagonist -74
COC(=O)c1ccccc1NC(=O)CCCn1c(=O)c2cccn2c2cccnc21	none (no result: DRD3 antagonist, a7 integrin act, B2AR arrestin)
CCOC(=O)CSc1nc2cc3c(cc2c(=O)n1Cc1ccc(C(=O)NCCc2ccc(OC)c(OC)c2)cc1)OCO3	none (no result: DRD3 antagonist, a7 integrin act, B2AR arrestin)
Fc1ccc(C2Nc3cccc4cccc(c34)N2)cc1	DRD3 antagonist -75
CC(C)C[C@@H](CN1CCC[C@H]1CN1C(=O)C(=O)NC[C@@H]1Cc1ccc(O)cc1)N1C[C@H](Cc2ccccc2)N(CC2CCCCCC2)C(=O)C1=O	none (no result: a7 integrin act, mIDH1 inhibitor, B2AR arrestin)
O=C(CCCOc1ccccc1)Nc1nccs1	DRD3 antagonist -57.3
O=C(NCc1cccnc1)C(=O)NCC(c1ccco1)N1CCN(c2ccccc2F)CC1 (configuration not stated)	DRD3 agonist 51
COc1cc2c(cc1OC)CN(C(=O)C1CCCN1S(=O)(=O)c1ccc(C)cc1)CC2 (configuration not stated)	none
COC(=O)c1ccc(Nc2nnc(-c3ccc(C)c(S(=O)(=O)N4CCN(C)CC4)c3)c3ccccc23)cc1	none (no result: DRD3 antagonist, a7 integrin act, B2AR arrestin)
Cc1cc2cc3c(=O)[nH]c(=O)cc-3n(CC(O)C(O)C(O)CO)c2cc1C (configuration not stated)	DRD3 antagonist -97 (no result: B2AR arrestin)
COc1cccc(CNC(=O)CCCn2c(=O)c3cccn3c3ccc(F)cc32)c1OC	none (no result: DRD3 antagonist, a7 integrin act, B2AR arrestin)
C=CCC[C@@H](Cc1ccc(F)cc1)C(=O)OC[C@@H](NC(=O)[C@@H](CC=C)CC(=O)N[C@H](CO)Cc1ccccc1)C(C)(C)C	DRD3 antagonist -63
CCOC(=O)C(C(=O)OCC)c1cc(Br)c2noc3c2c1C(=O)c1ccccc1-3	DRD3 antagonist -102
C[C@H]1CCC(=O)N(CCSc2ccc(Br)cc2)CC1	none
Cc1ccccc1OCCNC(=S)Nc1ccccc1	none
OCCN1CCN(CCOc2ccccc2-c2ccccc2)CC1	DRD3 antagonist -84.5
CNC(=O)CN(CCN(CCN(CC(=O)[O-])CC(=O)NC)CC(=O)[O-])CC(=O)[O-].O.[Gd+3]	none (no result: DRD3 antagonist, a7 integrin act, mIDH1 inhibitor, B2AR arrestin)
Cc1ccc(S(=O)(=O)/N=C(/c2ccccc2)N2CCOCC2)cc1	DRD3 agonist 36
O=C(Nc1nonc1-c1ccc(Cl)cc1)c1ccccc1F	none (no result: DRD3 antagonist, a7 integrin act, B2AR arrestin)
CC(=O)NC1(C2CCCCC2=O)CCCCC1 (configuration not stated)	DRD3 antagonist -65
CCc1ccc(OCC(=O)NC(NC(=S)Nc2ccccc2C)C(Cl)(Cl)Cl)cc1 (configuration not stated)	DRD3 antagonist -56.5
COc1cccc(C(=O)NCC(=O)N2CCC3(CC2)NCCc2[nH]cnc23)c1	a7 integrin act 11µM
CN(C(=O)Cn1cc(S(=O)(=O)Cc2ccccc2Cl)c2ccccc21)c1ccccc1	none (no result: DRD3 antagonist, a7 integrin act, B2AR arrestin)
CCCn1cnc2c(c1=O)c1nc3ccccc3nc1n2CCc1ccccc1	DRD3 antagonist -53
COc1ccc(N(CC(C)C)S(=O)(=O)c2nnc(NC(=O)c3ccco3)s2)cc1	DRD3 antagonist -91
